This is part of a sample that, as a whole, favours compounds with a hit. Of some 83,000 tested, about 20% had one in any assay.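 Cells were grown in 96-well plates and exposed to the test compound at a single concentration for 48 hours; results are reported as percent growth, with values below 10 considered active.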 The source made the active and inactive calls.

In one assay the test system is HOP-62 NSCLC. Briefly: NCI-60 one-dose screen, 48 h (100 = growth as untreated, 0 = no growth, -100 = all killed). Conditions: 10 µM unless noted.
Turning to `O=c1c2cccc3c(Nc4ccccn4)ccc(c32)c2nc3ccccc3n12`, the growth is 67.8% (inactive).
As for `CN(C)c1ccc(/C=C\C2=[N+](C)c3ccccc3C2(C)C)cc1`, the growth was 13.6% (inactive).
Still for that read-out and setting: in the case of `Cn1cc(-c2nc(-c3c[nH]c4ccccc34)cs2)c2cccnc21` it was 33.3% (inactive); in that of `CCOC(=O)CC(=O)c1c(C)cc(C)cc1C`, 110% (inactive).
For the compound `CC(C)c1c(C(=O)Nc2ccccc2)c(-c2ccccc2)c(-c2ccc(F)cc2)n1CC[C@@H]1CC=CC(=O)O1`, the growth was 12.4% (inactive).
As to `CCN(CC)Cc1cc(Nc2c3ccc(Cl)cc3nc3c(C)cccc23)ccc1O`, the growth is -74.6% (active).
In the case of `O=[N+]([O-])c1cccc(C2CC(c3ccccc3)=Nc3ccccc3S2)c1` (stereo unspecified), the growth was 98.5% (inactive).
On to `C=C1C(=O)O[C@H]2[C@H]1CC/C(Cn1cc(Cn3ccc4ccccc43)nn1)=C\CC[C@@]1(C)O[C@@H]21`, for which the growth is 77.5% (inactive).
Take `C=C1CCC2C3(C)COC(c4ccccc4Br)OC3CCC2(C)C1C/C=C1/C(=O)OCC1OC(C)=O` (stereo unspecified): the growth is 11.5% (inactive).
On the same count and under the same terms, the result for `N=S(=O)(NC(=O)c1ccc(Cl)cc1Cl)c1ccc(Br)s1` (stereo unspecified) reads 91% (inactive).
On to `CS(=O)CCCCCN=C=S` (stereo unspecified), for which the growth was -7.49% (active).
With `CC1CN(C(C)C)C(=S)N(c2ccccc2)C1=O` (stereo unspecified), the growth was 85.7% (inactive).
The same measure, in the same setting: in the case of `CC/C=C\C[C@H](O)C/C=C1/C(=O)C=C[C@@H]1C/C=C\CCCC(N)=O` it was -15.6% (active); in that of `CCOC(=O)c1ccc2c(c1)nc(/C=C/c1ccc(Cl)cc1)n2-c1cc(C(C)(C)C)[nH]n1`, 43.1% (inactive); in that of `COC1/C=C\OC2(C)Oc3c(C)c(O)c4c(O)c(c(CN(C)CCO)c(O)c4c3C2=O)NC(=O)/C(C)=C\C=C/C(C)C(O)C(C)C(O)C(C)C(OC(C)=O)C1C` (stereo unspecified), 89.7% (inactive).
For the compound `C(=N\Nc1ccccn1)/c1ccccn1`, the growth is 19.2% (inactive).
On the same count and under the same terms, the result for `O=C1C=CC(=O)N1c1ccc(Cc2ccc(N3C(=O)C=CC3=O)cc2)cc1` reads 90.5% (inactive); that for `COc1cc(NC(N)=NCC(C)(C)COc2ccc(C(F)(F)F)cc2)cnc1C#N`, 68.5% (inactive).
On the same count and under the same terms, in the case of `CCOC(=O)C(Cc1cc(I)c(O)c(I)c1)NC(=O)c1ccccc1` (stereo unspecified) it was 78.8% (inactive); in that of `CCn1cc2c(cc1=O)-c1nc3ccccc3c3ccnc(c13)C2=O`, 11.9% (inactive).
For `Nc1c(C(=O)Nc2ccccc2)sc2nc3c(cc12)CN(CCc1ccccc1)CC3`, the growth was 99.2% (inactive).
Still for that read-out and setting: the result for `COc1ccc2nc3cc(Cl)ccc3c(NCCNCC(O)CO)c2c1` (stereo unspecified) reads 31.5% (inactive); that for `COc1ccc(C2c3ccc4ccccc4c3Oc3ncnc(N)c32)cc1` (stereo unspecified), 45.1% (inactive).
For the compound `CCCCCCCCCCCCCCCC[N+]1(CC)CCCC1`, the growth was -49.7% (active).
As to `O=C1O[C@H]([C@H](O)CO)C(O)=C1O`, the growth is 107% (inactive).
As for `Cc1cc2c(cc1C)NC1=C(N2)OC(c2c3ccccc3cc3ccccc23)C1=O` (stereo unspecified), the growth was 31.9% (inactive).
For the compound `O=C(CN1CCN(c2cc3c(cc2F)c(=O)c(C(=O)O)cn3C2CC2)CC1)Nc1cc(=O)[nH]c(=O)[nH]1`, the growth is 102% (inactive).
`NC(N)=Nc1ccc(S(=O)(=O)O)cc1`: the growth is 106% (inactive).
Same read-out and setting: the result for `COc1cc(C#N)cc(OC)c1OCCN(CCOc1c(OC)cc(C#N)cc1OC)S(=O)(=O)c1ccc(C)cc1` reads 100% (inactive); that for `C[C@@H]1CC[C@@H]2[C@@H]1[C@H](OC(=O)/C=C/c1ccccc1)[C@]1(C3CCCCC3)C[C@@H](OC(=O)CO)[C@@]2(C)O1`, 86% (inactive); that for `O=S(=O)(Nc1ccc(Cl)cc1Cl)c1ccc(-c2cnc(C3CC3)o2)cc1`, 31.5% (inactive).
On the same count and under the same terms, in the case of `O=[N+]([O-])c1cccc(-c2nc3sccn3c2-c2ccnc(NCCNS(=O)(=O)c3ccc(C(F)(F)F)cc3)n2)c1` it was 73% (inactive); in that of `CC[C@@H](C)OC(=O)c1nn(C(C)=O)c2ccccc12`, 105% (inactive); in that of `CCN(CC)CC(O)CNc1c2ccc([N+](=O)[O-])cc2nc2cc(OC)c(OC)cc12` (stereo unspecified), -51% (active).
Take `CN1/C(=C\C=C\C2=[N+](C)c3ccccc3C2(C)C)C(C)(C)c2ccccc21`: the growth was 3.55% (active).
As for `COc1ccc(-c2nn(-c3ccccc3)cc2/C=C2\SC(=O)NC2=O)cc1`, the growth was 101% (inactive).
`O=C(O)c1ccc2c(c1Sc1ccccc1)C(=O)c1ccccc1C2=O`: the growth is 91.8% (inactive).
Regarding `CCOC(=O)C12CCCC1=CC(=O)CC2` (stereo unspecified), the growth was 101% (inactive).

The test system of a further assay is NCI-H460 lung. The assay is described as above. Particulars: 10 µM unless noted.
As for `O=c1c2cccc3c(Nc4ccccn4)ccc(c32)c2nc3ccccc3n12`, the growth was 52.7% (inactive).
For `CN(C)c1ccc(/C=C\C2=[N+](C)c3ccccc3C2(C)C)cc1`, the growth is 4.52% (active).
Same read-out and setting: in the case of `Cn1cc(-c2nc(-c3c[nH]c4ccccc34)cs2)c2cccnc21` it was 16.8% (inactive).
As to `CCOC(=O)CC(=O)c1c(C)cc(C)cc1C`, the growth was 105% (inactive).
For `CC(C)c1c(C(=O)Nc2ccccc2)c(-c2ccccc2)c(-c2ccc(F)cc2)n1CC[C@@H]1CC=CC(=O)O1`, the growth was 5.24% (active).
On the same count and under the same terms, in the case of `CCN(CC)Cc1cc(Nc2c3ccc(Cl)cc3nc3c(C)cccc23)ccc1O` it was -78.1% (active).
On the same count and under the same terms, the result for `O=[N+]([O-])c1cccc(C2CC(c3ccccc3)=Nc3ccccc3S2)c1` (stereo unspecified) reads 106% (inactive); that for `C=C1C(=O)O[C@H]2[C@H]1CC/C(Cn1cc(Cn3ccc4ccccc43)nn1)=C\CC[C@@]1(C)O[C@@H]21`, 86.5% (inactive); that for `C=C1CCC2C3(C)COC(c4ccccc4Br)OC3CCC2(C)C1C/C=C1/C(=O)OCC1OC(C)=O` (stereo unspecified), 1.8% (active).
Take `N=S(=O)(NC(=O)c1ccc(Cl)cc1Cl)c1ccc(Br)s1` (stereo unspecified): the growth is 85.8% (inactive).
For `CS(=O)CCCCCN=C=S` (stereo unspecified), the growth is 0.781% (active).
As to `CC1CN(C(C)C)C(=S)N(c2ccccc2)C1=O` (stereo unspecified), the growth is 105% (inactive).
On the same count and under the same terms, in the case of `CC/C=C\C[C@H](O)C/C=C1/C(=O)C=C[C@@H]1C/C=C\CCCC(N)=O` it was -9.93% (active).
As to `CCOC(=O)c1ccc2c(c1)nc(/C=C/c1ccc(Cl)cc1)n2-c1cc(C(C)(C)C)[nH]n1`, the growth is 59% (inactive).
`COC1/C=C\OC2(C)Oc3c(C)c(O)c4c(O)c(c(CN(C)CCO)c(O)c4c3C2=O)NC(=O)/C(C)=C\C=C/C(C)C(O)C(C)C(O)C(C)C(OC(C)=O)C1C` (stereo unspecified): the growth was 103% (inactive).
As to `C(=N\Nc1ccccn1)/c1ccccn1`, the growth is 7.9% (active).
Regarding `O=C1C=CC(=O)N1c1ccc(Cc2ccc(N3C(=O)C=CC3=O)cc2)cc1`, the growth was 94.8% (inactive).
`COc1cc(NC(N)=NCC(C)(C)COc2ccc(C(F)(F)F)cc2)cnc1C#N`: the growth is 58% (inactive).
Turning to `CCOC(=O)C(Cc1cc(I)c(O)c(I)c1)NC(=O)c1ccccc1` (stereo unspecified), the growth was 104% (inactive).
Turning to `CCn1cc2c(cc1=O)-c1nc3ccccc3c3ccnc(c13)C2=O`, the growth is 2.86% (active).
As to `Nc1c(C(=O)Nc2ccccc2)sc2nc3c(cc12)CN(CCc1ccccc1)CC3`, the growth was 100% (inactive).
Same read-out and setting: in the case of `COc1ccc2nc3cc(Cl)ccc3c(NCCNCC(O)CO)c2c1` (stereo unspecified) it was 0.301% (active); in that of `COc1ccc(C2c3ccc4ccccc4c3Oc3ncnc(N)c32)cc1` (stereo unspecified), 92.4% (inactive).
For the compound `CCCCCCCCCCCCCCCC[N+]1(CC)CCCC1`, the growth is -66.8% (active).
Turning to `O=C1O[C@H]([C@H](O)CO)C(O)=C1O`, the growth is 104% (inactive).
On the same count and under the same terms, the result for `Cc1cc2c(cc1C)NC1=C(N2)OC(c2c3ccccc3cc3ccccc23)C1=O` (stereo unspecified) reads 2.12% (active); that for `O=C(CN1CCN(c2cc3c(cc2F)c(=O)c(C(=O)O)cn3C2CC2)CC1)Nc1cc(=O)[nH]c(=O)[nH]1`, 105% (inactive).
The same measure, in the same setting: in the case of `NC(N)=Nc1ccc(S(=O)(=O)O)cc1` it was 109% (inactive); in that of `COc1cc(C#N)cc(OC)c1OCCN(CCOc1c(OC)cc(C#N)cc1OC)S(=O)(=O)c1ccc(C)cc1`, 112% (inactive).
As to `C[C@@H]1CC[C@@H]2[C@@H]1[C@H](OC(=O)/C=C/c1ccccc1)[C@]1(C3CCCCC3)C[C@@H](OC(=O)CO)[C@@]2(C)O1`, the growth was 68.3% (inactive).
In the case of `O=S(=O)(Nc1ccc(Cl)cc1Cl)c1ccc(-c2cnc(C3CC3)o2)cc1`, the growth was 12.7% (inactive).
Same read-out and setting: the result for `O=[N+]([O-])c1cccc(-c2nc3sccn3c2-c2ccnc(NCCNS(=O)(=O)c3ccc(C(F)(F)F)cc3)n2)c1` reads 33.4% (inactive); that for `CC[C@@H](C)OC(=O)c1nn(C(C)=O)c2ccccc12`, 112% (inactive).
Turning to `CCN(CC)CC(O)CNc1c2ccc([N+](=O)[O-])cc2nc2cc(OC)c(OC)cc12` (stereo unspecified), the growth is -49.6% (active).
Still for that read-out and setting: in the case of `CN1/C(=C\C=C\C2=[N+](C)c3ccccc3C2(C)C)C(C)(C)c2ccccc21` it was 0.247% (active).
As to `COc1ccc(-c2nn(-c3ccccc3)cc2/C=C2\SC(=O)NC2=O)cc1`, the growth was 97.5% (inactive).
As to `O=C(O)c1ccc2c(c1Sc1ccccc1)C(=O)c1ccccc1C2=O`, the growth is 100% (inactive).
Turning to `CCOC(=O)C12CCCC1=CC(=O)CC2` (stereo unspecified), the growth was 107% (inactive).
